Reference: PubChem BioAssay (NCATS)
Results filed as inconclusive are left out. Calls of active or inactive are those of the source. Calls come from the whole dose curve; as a rule, active = well fitted curve in the direction sought with a large enough effect; inconclusive = small, poorly fitted or top-dose-only effect, or another doubt; inactive = no such curve, though single readings can be large; an effect the other way counts as inactive or inconclusive.

Assay: Primary qHTS for inhibitors of nuclear receptor binding SET domain protein 2 (NSD2) in an isogenic RCH-ACV NSD2 p.E1099K mutant (9B) (AID 1645876)
Conditions: RCH-ACV NSD2 E1099K (9B) viability, CellTiter-Glo, 72 h; series mostly up to 44.9 µM
Note: nearly all actives have a fitted effect of over 70% in size.
Potency is the fitted concentration of half-maximal effect.

| Structure (SMILES) | Potency |
| --- | --- |
| CC(C)C[C@H](CO)Nc1nc(S[C@@H](C)c2ccccc2)nc2nc(N)sc12 | 26.3 µM (active) |
| O=C(Nc1ncc([N+](=O)[O-])s1)c1ccccc1O | inactive |
| C=C1C(=O)O[C@H]2CC(=C)[C@H]3CC[C@@](C)(O)[C@@H]3CC12 (some centres undefined) | 12.9 µM (active) |
| O=C(Cc1cccc(OC(F)(F)F)c1)Nc1ccc(CCCCc2nnc(NC(=O)Cc3ccccn3)s2)nn1 | inactive |

Assay: Primary qHTS for inhibitors of nuclear receptor binding SET domain protein 2 (NSD2) in an RCH-ACV wild type WT cells (2C) (AID 1645877)
Conditions: RCH-ACV (leukaemia line) NSD2 WT (2C) viability, CellTiter-Glo, 72 h; series mostly up to 44.9 µM

| Structure (SMILES) | Potency |
| --- | --- |
| CC1CCC(=O)CC(SCC(O)C(=O)O)CCC(=O)O1 (centres undefined) | inactive |
| COc1cc2c(c(OC)c1CC=C(C)C)C[C@H](c1ccc(O)c(CC=C(C)C)c1O)CO2 | inactive |
| CC1OC2OC(=O)C3(C)CC4C5(CO5)C5=CC(=O)OC(C)(C)C5=CC(=O)C4(C)C(C1=O)C23 (centres undefined) | 8.93 µM (active) |
| COc1cc(OC)c(NC(=O)c2ccc(Cc3cc4c(cc3C)C(C)(C)CCC4(C)C)o2)c(OC)c1 | 23 µM (active) |
| O=C(O)c1ccc(N2C(=O)/C(=C/c3ccc(-c4ccc([N+](=O)[O-])cc4)o3)C=C2c2ccccc2)cc1 | inactive |
| Cn1cc(-c2ccc3c(c2)CCN3C(=O)Cc2cccc(C(F)(F)F)c2)c2c(N)ncnc21 | inactive |
| CC(C)(O)C1Cc2c(ccc(C(=O)CCc3ccccc3)c2O)O1 (centres undefined) | inactive |
| CC(=O)O[C@H]1CC[C@]2(C)[C@H]3CC[C@]4(C)Oc5oc(C)cc(=O)c5C[C@H]4[C@]3(C)CC[C@H]2C1(C)C | 7.09 µM (active) |
| CC(C)=CCc1cc2c(cc1O)OC[C@H]1c3ccc(O)cc3O[C@@H]21 | 14.2 µM (active) |
| C=C[C@](C)(O)CC[C@H]1C(C)=CC(=O)[C@H]2C(C)(C)CCC[C@]12C | 18.3 µM (active) |
| COc1ccc(NC(=O)C2C[C@H](C)CC[C@H]2C(C)C)cc1 (some centres undefined) | inactive |
| C=C1C(=O)O[C@@H]2[C@H]3C(C)=CC(=O)C3=C(C)[C@@H](OC(=O)/C(C)=C\C)[C@H](O)[C@@H]12 | 3.58 µM (active) |
| CN1CCN(c2ccc(-c3cccc(CN4CCOCC4)c3)cc2NC(=O)c2c[nH]c(=O)cc2C(F)(F)F)CC1 | inactive |
| CC[C@H](C)/C=C(C)/C=C/C1=CC2=C(Cl)C(=O)[C@](C)(O)[C@H](OC(C)=O)[C@H]2CO1 | 10.1 µM (active) |
| C=C1C(=O)OC2C=C(C)CC/C=C(\CO)CC(O)C12 (centres undefined) | 20.5 µM (active) |
| C=C1CC2[C@@]3(C)C=CC(=O)C(C)(C)C3=C(O)C(=O)[C@@]2(C)C2(C(=O)OC)C(=O)C(C)OC(=O)[C@@]12C (some centres undefined) | 8.93 µM (active) |
| C=C(C(=O)OC)[C@@H]1CC=C2C=CC(=O)[C@H](C)[C@@]2(C)C1 | 20.5 µM (active) |
| C/C=C(/C=C(C)/C=C/C=C/C=C(\C)C(=O)C12OC1C(O)(CCO)NC2=O)C(=O)OC (centres undefined) | 7.96 µM (active) |

| Structure (SMILES) | Potency |
| --- | --- |
| CN1CCN(C(=O)CN[C@@H]2C[C@H]2c2ccc(OCc3ccccc3)cc2)CC1 | 20.5 µM (active) |
| Cn1c(SCC(=O)N2CCC[C@H]2C(=O)Nc2ccccc2-c2ccccc2)nc2ccccc21 | inactive |
| CCC(C)C(=O)Oc1cc(C)ccc1C1(COC(=O)C(C)C)CO1 (centres undefined) | 5.67 µM (active) |
| CCC(C)(OC(C)=O)C(=O)O[C@H]1[C@H](OC(C)=O)[C@]2(CO)[C@H](O)[C@H](O)[C@]3(C)C(=CCC4[C@@]5(C)CC[C@H](O[C@@H]6O[C@H](C(=O)O)[C@@H](O)[C@H](O[C@@H]7OC[C@H](O)[C@H](O[C@@H]8OC[C@H](O)[C@H](O)[C@H]8O)[C@H]7O)[C@H]6O[C@@H]6O[C@H](CO)[C@@H](O)[C@H](O)[C@H]6O)C(C)(C)C5CC[C@]43C)[C@@H]2CC1(C)C (some centres undefined) | 2.44 µM (active) |
| COc1ccccc1C(=O)Nc1cc2c(cc1N1CCCC1)n(C)c(=O)n2C | 23.5 µM (active) |
| O=c1[nH]c2ccccc2n1CCN1CCN(c2cccc(C(F)(F)F)c2)CC1 | inactive |
| CC(C)(CO)c1cc2cc(NC(=O)C3(c4ccc5c(c4)OC(F)(F)O5)CC3)c(F)cc2n1CC(O)CO (centres undefined) | inactive |
| Cc1cc(C)c(-n2cc(C)c3c(Cl)nc(C)nc32)c(C)c1 | inactive |
| CS/C=C/C(=O)O[C@@H]1CCC2=CC(=O)C(=C(C)C)C[C@]2(C)[C@H]1C | 11.3 µM (active) |
| C=C1/C(=C/C=C2\CCC[C@]3(C)[C@@H]([C@@H](C)OCCC(O)(CC)CC)CC[C@@H]23)C[C@@H](O)C[C@@H]1O | 20.5 µM (active) |
| C=C1C(=O)OC2C3=C(C)C(=O)CC3C(C)CC(O)C12 (centres undefined) | 14.5 µM (active) |
| C[C@H]1CC[C@@]2(OC1)O[C@H]1CC3[C@@H]4CC[C@@H]5C[C@@H](O[C@@H]6O[C@H](CO)[C@@H](O[C@@H]7O[C@H](CO[C@@H]8OC[C@@H](O)[C@H](O)[C@H]8O)[C@@H](O[C@@H]8O[C@H](CO)[C@H](O)[C@H](O)[C@H]8O)[C@H](O)[C@H]7O)[C@H](O)[C@H]6O)CC[C@]5(C)C4CC[C@]3(C)[C@H]1[C@@H]2C (some centres undefined) | 3.46 µM (active) |
| CC(=O)c1c(C)cc2cccc(O)c2c1O[C@@H]1O[C@H](CO)[C@@H](O)[C@H](O)[C@H]1O | 12.7 µM (active) |
| COc1ccc(CCCN2CCC(COC(c3ccccc3)c3ccccc3)CC2)cc1 | 16.3 µM (active) |
| COc1ccccc1-c1ccc(-c2cn(C(=O)N3CCCCC3Cc3ccccc3)nn2)cc1 (centres undefined) | inactive |
| C[C@@H]1O[C@@H](O[C@H]2[C@@H]3C=CO[C@@H](O[C@@H]4O[C@H](CO)[C@@H](O)[C@H](O)[C@H]4O)[C@@H]3[C@@]3(CO)O[C@@H]23)[C@H](O)[C@H](OC(=O)/C=C/c2ccccc2)[C@H]1O | 5.41 µM (active) |
| C=C(C(=O)OC[C@H]1O[C@@H](OC(=O)/C=C/c2ccccc2)[C@H](O)[C@@H](O)[C@@H]1O)C(O)CO (some centres undefined) | 5.63 µM (active) |
